Source: PubChem BioAssay
An excerpt weighted towards active compounds, which were near 19% of everything screened.
DT40 TDP1 no CPT = qHTS for Inhibitors of human tyrosyl-DNA phosphodiesterase 1 (TDP1): qHTS in cells in absence of CPT. DT40 Tdp1-/- hTDP1 cells, no CPT, ATP luminescence, 48 h. Potency, µM (titrated, usually from 46.2 µM), without a hit: top-dose activity change, negative = growth inhibition, usual class: inhibitors. 420,000 tested, 15% active; also: potency is read from the fitted curve at half-maximal effect; nearly all actives have a fitted effect of over 55% in size
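No-CPT arm: Tdp1-/-;hTDP1 DT40 cells (400/well) plus compounds, incubated ≥48 hr at 37 °C. Readout CellTiter-Glo luminescence.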
IL1B secr inh = qHTS for Inhibitors of Inflammasome Signaling: IL-1-beta AlphaLISA Primary Screen. AID 743279, 2014. activity change, % at 57.5 µM. 360,000 tested, 4.7% active. THP-1 LPS/ATP IL-1B secretion, AlphaLISA, 16 h; hits give low values; in the data active = activity change below about -50%; inconclusive = mostly about -30% to -49%
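THP-1 cells pretreated 1 hr with compounds (up to 57.5 uM final), then stimulated with LPS (250 ng/mL final) plus ATP (1.25 mM final); secreted IL-1B measured by AlphaLISA after 16 hr, decreased signal indicating inhibition.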
TDP1 cell CPT = qHTS for Inhibitors of human tyrosyl-DNA phosphodiesterase 1 (TDP1): qHTS in cells in presence of CPT. chicken DT40 Tdp1-/-;hTDP1 cells + 20 nM CPT, ATP luminescence, 48 h. 420,000 tested, 12% active. AID 686979, 2013. Potency, µM (top dose mostly 46.2 µM), for inactives: at the top dose activity change, negative = growth inhibition, usual class: inhibitors; also: potency is read from the fitted curve at half-maximal effect; nearly all actives have a fitted effect of over 55% in size
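Chicken DT40 Tdp1-/- cells stably complemented with human TDP1 were seeded at 400 cells/well in medium containing 20 nM camptothecin, exposed to pin-transferred compounds, and grown at 37 °C for at least 48 hr. Viability was read as ATP luminescence.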
HT1080NT lethal = qHTS for induction of synthetic lethality in tumor cells producing 2HG: qHTS for the HT-1080-NT fibrosarcoma cell line. HT-1080-NT fibrosarcoma viability, CellTiter-Glo ATP luminescence, 48 h. Potency, µM (doses to about 46.1 µM), for the others: at the top dose activity, negative = less viability, actives largely listed as cytotoxic. 360,000 tested, 1.6% active;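 also: NT is the 2HG producing partner of a matched IDH1 knockdown line; potency is read from the fitted curve at half-maximal effect; 0% = DMSO-treated cells and -100% = media-only wells without cells; nearly all actives have a fitted effect of over 55% in size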
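Compounds were tested in concentration-response format on HT-1080-NT cells for 48 hours at 37 degrees C. Cell viability came from CellTiter-Glo luminescence; curves were classified by r2, response magnitude and activity.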
HT1080 IDH1KD tx = qHTS for induction of synthetic lethality in tumor cells producing 2HG: qHTS for the HT-1080-IDH1KD cell line; AID 686971, 2013; HT-1080 IDH1 knockdown viability, ATP luminescence, 48 h; Potency, µM (top dose mostly 46.1 µM), without a hit: at the highest dose activity, negative = toxicity, usual class: cytotoxic; 360,000 tested, 2% active;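 also: potency is read from the fitted curve at half-maximal effect; 0% = DMSO wells and -100% = cell-free medium wells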
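Assay cells: HT-1080 with IDH1 knockdown, 750 per well, RPMI/5% FBS. Exposure: 48 h at 37 °C following 2 h pre-incubation. Read: CellTiter-Glo luminescence; fitted concentration-response, curve class assigned.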
* = called active by the depositor; ? = inconclusive; · = no result given; [ ] = another dose, or the depositor's remark. Unless noted, calls follow the shape of the dose curve; as a rule, active = well fitted curve in the direction sought with a large enough effect; inconclusive = small, poorly fitted or top-dose-only effect, or another doubt; inactive = no such curve, though single readings can be large; an effect the other way counts as inactive or inconclusive. Unless noted, % is scaled to controls: 0 for no effect and ±100 for the full control effect.

SMILES	DT40 TDP1 no CPT	IL1B secr inh	TDP1 cell CPT	HT1080NT lethal	HT1080 IDH1KD tx
COc1ccc(CNC(=O)C2Cc3c(-c4cccc(C(C)=O)c4)ccnc3O2)cc1OC (stereo not given)	?	51	?	-28%	?
O=C(NNC(=O)c1cc(-c2ccc(Cl)cc2Cl)nc2ccccc12)Nc1ccccc1	21µM*	-64*	?	?	?
COc1cccc(NC(=O)c2cc(-c3ccncc3)nc3c(C)cc(C)cc23)c1	23µM*	72	?	-18%	?
CCCNC(=O)Nc1ccc(C(F)(F)F)cc1	-23%	?	?	5%	12%
Cc1ccc(OCCNC(=O)c2ccc3ccccc3n2)cc1	?	-3	?	-2%	-2%
COc1ccc(C(C)=O)cc1COC(=O)Cc1n[nH]c(=O)c2ccccc12	?	20	?	-3%	-15%
O=C(O)CCCNc1cc(N2CCN(C3CCCCC3)CC2)c2noc3c2c1C(=O)c1ccccc1-3	1%	·	-12%	·	·
CC1(C)CC2CC(C)(CN2S(=O)(=O)c2ccc(C(=O)Nc3ccc(Cl)c(S(=O)(=O)N4CCOCC4)c3)cc2)C1 (stereo not given)	3.7µM*	27	3.3µM*	-10%	-14%
COc1cc(SC#N)ccc1N=Cc1c(C)[nH]n(-c2ccc(C)c(C)c2)c1=O	2.6µM*	-98*	3.3µM*	21µM*	15µM*
CN(C(=O)CSc1nc2c(c(=O)[nH]1)CCCC2)c1ccccc1	-28%	·	9.2µM*	·	·
COc1ccc(CN(C)C(=O)c2cccc(S(=O)(=O)N3CCN(c4ccccc4)CC3)c2)c(OC)c1OC	13µM*	-13	12µM*	?	-13%
O=c1nc2sc3ccccc3n2c(=O)n1-c1ccc(Cl)c(Cl)c1	10µM*	·	?	·	·
CCC1C(=O)NCCN1Cc1ccc2c(c1)CN(Cc1cc(OC)c3c(c1)OCO3)CCO2 (stereo not given)	?	·	-9%[9.04 µM]	·	·
O=C1CCc2cc(NS(=O)(=O)c3ccc([N+](=O)[O-])cc3)cc3c2N1CCC3	-16%	19	-9%	3%	1%
O=C(N/N=C/c1c[nH]c2ccc(Br)cc12)c1ccn(Cc2ccc(Cl)cc2Cl)n1	21µM*	?	?	?	?
Cc1ccc(NC(=O)c2ccc(N3C(=O)C4CC=C(Cl)CC4C3=O)cc2)cc1 (stereo not given)	16µM*	8	?	0%	-5%
CN(C)c1cccc(C(=O)Nc2cccc(F)c2)c1	-10%	-15	-6%	8%	3%
C[n+]1c(/C=C/c2ccc(O)cc2)ccc2ccccc21	18µM*	?	?	-7%	-5%
COc1ccc(N2CC(O)(c3ccc(OC(F)F)cc3)[N+]3=C2CCCC3)cc1 (stereo not given)	?	-54*	16µM*	-14%	-8%
CC1CC(C)CN(C(=O)CSc2nc(Cc3cccs3)nc3ccccc23)C1 (stereo not given)	21µM*	-61*	?	?	?
CCCCC(=O)N1C/C=C\[C@H](c2ccc(OC)cc2)N(Cc2ccc(F)cc2)C(=O)[C@@H]1C	16µM*	8	?	0%	-2%
CCc1c(C)c2ccc(O)c(CN3CCN(c4ccc(F)cc4)CC3)c2oc1=O	?	·	21µM*	·	·
CCC(=O)OCC(=O)Nc1cc([N+](=O)[O-])ccc1Cl	-18%	-8	17%	13%	-1%
CCCCNC(=O)c1cn(-c2ccc(OCC)cc2)c(=O)c2cc(OC)c(OC)cc12	?	32	?	0%	7%
